# Assay results as given in PubChem BioAssay (NCI).
# Compounds without any hit were thinned out: in the full panel of roughly 83,000, 20% have a hit.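 Step 1: grow cells in 96-well plates. Step 2: add test compound at a single concentration. Step 3: incubate 48 h. Step 4: record percent growth.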 Values without a mark were called inactive. The source made the active and inactive calls. Rule for the calls: active = growth percent below 10; inactive = the rest.
# Test system: HL-60(TB) leukemia
# Assay: NCI-60 one-dose screen, 48 h (100 = growth as untreated, 0 = no growth, -100 = all killed)
# Conditions: 10 µM unless noted
row,SMILES,growth
1,CC[C@H](C)[C@@H](C(=O)OC)n1cc(CNC(=O)[C@@H](Cc2ccccc2)NC(=O)OCc2ccccc2)nn1,104%
2,COc1ccc2nc(N=Nc3c(O)ccc4ccccc34)sc2c1,4.48% (active)
3,O=c1c2cc(F)cc(Cl)c2sc2c(NCCCNCCO)nc3ccccc3c12,77.1%
4,O=C(Nc1cccc2c1CCCC2)c1cc2ccccc2cc1O,14.9%
5,O=C1CCCCC1(c1ccccc1)c1ccccc1,106%
6,Cc1cc2nc(CS)[nH]c2cc1C,80.1%
7,CCOc1cccc(/C=N\Nc2nc(=O)cc(C(=O)OC)s2)c1O,72.8%
8,CC(O)c1ncc(/C=C2\SC(=S)N(Cc3ccccc3)C2=O)s1 (stereo not given),85.2%
9,CCN(CC)Cc1cc(Nc2c3ccc(Cl)cc3nc3ccc(OC)cc23)ccc1O,72.5%
10,Oc1[nH]c2ccc(Cl)cc2c1/C=c1/ccc2c(c1)N=C(c1cc(F)cc(F)c1)N=2,70.1%
11,Cc1ccc2c(n1)C(=O)C(Cl)=C(Nc1ccc(N3CCN(C)CC3)cc1)C2=O,-46.7% (active)
12,CCOC(=O)c1cn2ncnc(Oc3ccc(NC(=O)NC4CC4)c(Cl)c3)c2c1C,83.5%
13,CC(=O)c1cc2c(N)c(C(=O)Nc3cccc4c3OCCO4)sc2nc1C,86.8%
14,CC(C)(Sc1cc(C(C)(C)C)c(O)c(C(C)(C)C)c1)Sc1cc(C(C)(C)C)c(OC(=O)CCC(=O)O)c(C(C)(C)C)c1,56.1%
15,C#CCOc1ccc2ncnc(Nc3cccc(NC(=O)CCl)c3)c2c1,63.7%
16,Nc1nc2c(ncn2[C@@H]2O[C@H](CS)[C@@H](O)[C@H]2O)c(=O)[nH]1,101%
17,COC(=O)Cc1cc(COC(C)=O)ccc1C,84.8%
18,COc1cc(C(=O)O)c(O)c(C(C)(C)C)c1,106%
19,CCCCCCCCc1ccc(OCCOCC[N+](C)(C)CC)cc1 (tested in a mixture with another compound),2.54% (active)
20,CCOC(=O)C1=C(Nc2ccc(Br)cc2)C(=O)N(CC)C1,104%

row,SMILES,growth
1,Cc1ccc2c(C3C(C#N)=C(N)Oc4cc5ccccc5cc43)cc(=O)oc2c1 (stereo not given),-14.2% (active)
2,CCN=c1cc2sc3cc(NCC)c(C)cc3nc-2cc1C,2.7% (active)
3,NC(=O)c1ccc(NC(=O)c2oc3ccccc3c2-c2cnn(-c3ccccc3)c2)cc1,98.4% [50 µM]
4,COc1cc2c(c3c1c(=O)c1cccc(F)c1n3C)C=CC(C)(C)O2,100%
5,O=Cc1[nH]c(Sc2ccccc2)c2ccccc12,12.1%
6,CN1C(=O)N(C)C2(c3ccccc3)OC(=S)NC12c1ccccc1 (stereo not given),95.6%
7,CNS(=O)(=O)Oc1ccc(-c2sc3cc(OS(=O)(=O)NC)ccc3c2C(=O)c2ccc(OCCN3CCCCC3)cc2)cc1,94.8%
8,COc1cc(C(=O)c2cc(C)c3[nH]c4ccc(C)cc4c3c2C)cc(OC)c1OC,-2.6% (active)
9,C=C(C)[C@@H]1CC[C@]2(C(=O)NCCNCCNCCN)CC[C@]3(C)[C@H](CC[C@@H]4[C@@]5(C)CCC(=O)C(C)(C)[C@@H]5CC[C@]43C)[C@@H]12,-35.6% [100 µM] (active)
10,O=C(/C=C/c1ccc(Oc2ccc(Br)cc2)cc1)c1ccc(Br)cc1,88%
11,O=C(CC12CC3CC(CC(C3)C1)C2)NCCOCCOCCOCCNC(=O)c1cc2c(o1)C(=O)c1ccccc1C2=O,-7.22% (active)
12,Cc1cc(Nc2cc(N3CCN(C)CC3)nc(Sc3ccc(NC(=O)C4CC4)cc3)n2)n[nH]1,11.2%
13,Ic1ccccc1-c1ccccc1,81.2%
14,Nc1ccc2c3c(cccc13)-c1ccccc1-2,4.53% (active)
15,CCCCC1COc2cccc3c2N1C=C/C3=C\C(=O)n1ccc2ccccc21 (stereo not given),58%
16,CN(C)c1ccc(/C=C\N=Nc2ccc(Br)cc2)cc1,16.6%
17,COc1cc(/C=C/C(=O)CC(=O)/C=C/c2ccc(O)c(OC)c2)ccc1O,0.358% (active)
18,O=C1OCC2=C1C(c1cccc(F)c1)c1cc3c(cc1N2CCO)OCCO3 (stereo not given),-34.5% (active)
19,N=C(N)c1ccc(-c2ccc(-c3ccc(F)cc3)s2)s1,-57.6% (active)
20,CC(C)=CCc1cc(O)c(O)c2oc3cc(O)cc(O)c3c(=O)c12,103%
